# Source: PubChem
# 12-LOX inh – ALOX12 (human) lipoxygenase inhibition; Potency, µM (highest dose often 108 µM), inactives show top-dose activity change, negative = inhibition, usual class: inhibitors; P18054; actives 1.1% (n = 580,000); purified 12hLO, xylenol orange hydroperoxide absorbance; also: potency is read from the fitted curve at half-maximal effect
# Target sequence (P18054 whole entry, looked up): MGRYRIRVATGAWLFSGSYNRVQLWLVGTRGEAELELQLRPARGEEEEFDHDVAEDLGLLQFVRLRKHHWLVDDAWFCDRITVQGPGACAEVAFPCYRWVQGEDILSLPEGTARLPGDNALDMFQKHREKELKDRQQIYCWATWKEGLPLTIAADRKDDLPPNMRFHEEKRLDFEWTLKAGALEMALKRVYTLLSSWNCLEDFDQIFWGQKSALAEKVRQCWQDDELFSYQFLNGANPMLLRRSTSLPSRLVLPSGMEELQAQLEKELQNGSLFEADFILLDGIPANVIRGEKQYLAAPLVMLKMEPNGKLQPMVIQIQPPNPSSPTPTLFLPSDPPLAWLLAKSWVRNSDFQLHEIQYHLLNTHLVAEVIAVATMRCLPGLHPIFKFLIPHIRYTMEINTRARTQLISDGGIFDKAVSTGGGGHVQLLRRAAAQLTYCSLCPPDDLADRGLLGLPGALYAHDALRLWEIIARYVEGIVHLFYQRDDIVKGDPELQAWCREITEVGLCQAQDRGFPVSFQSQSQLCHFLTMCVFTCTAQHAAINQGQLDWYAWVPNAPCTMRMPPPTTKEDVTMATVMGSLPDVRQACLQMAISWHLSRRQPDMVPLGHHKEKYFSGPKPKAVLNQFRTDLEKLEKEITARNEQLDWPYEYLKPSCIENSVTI
#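 Purified human 12hLO (150 nM final) in 25 mM Hepes, 0.01% Triton X-100, pH 7.0 was preincubated 15 min at room temperature with compound. Then 40 uM arachidonic acid was added, 30 min. Hydroperoxide was read by Fe-XO absorbance ratio 573/405 nm.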
# HT1080-NT tox – kills 2HG-producing HT-1080-NT fibrosarcoma cells; HT-1080-NT fibrosarcoma viability, CellTiter-Glo ATP luminescence, 48 h; Potency, µM (titrated, usually from 46.1 µM), without a hit: top-dose activity, negative = less viability, hits mostly cytotoxic; actives 1.6% (n = 360,000); AID 686970;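 also: NT is the 2HG producing partner of a matched IDH1 knockdown line; potency is read from the fitted curve at half-maximal effect; 0% = DMSO-treated cells and -100% = media-only wells without cells; nearly all actives have a fitted effect of over 55% in size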
#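 HT-1080-NT fibrosarcoma cells (2HG-overproducing), 750 cells/well in RPMI with 5% FBS, dosed after 2 h and incubated 48 h at 37C. CellTiter-Glo luminescence normalized to DMSO and no-cell wells; concentration-response curves fitted and classed.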
# IL-1B inflam inh – inflammasome signaling inhibition, IL-1 beta readout. activity change, % at 57.5 µM. THP-1 LPS/ATP IL-1B secretion, AlphaLISA, 16 h; stronger effect = lower value. actives 4.7% (n = 360,000); in the data active = activity change below about -50%; inconclusive = mostly about -30% to -49%
#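 THP-1 cells pretreated 1 hr with compounds (up to 57.5 uM final), then stimulated with LPS (250 ng/mL final) plus ATP (1.25 mM final); secreted IL-1B measured by AlphaLISA after 16 hr, decreased signal indicating inhibition.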
# HT1080 IDH1KD tx – toxicity to HT-1080 IDH1 knockdown cells (counter line); HT-1080 IDH1 knockdown viability, ATP luminescence, 48 h; Potency, µM (titrated, usually from 46.1 µM), for the others: at the highest dose activity, negative = toxicity, actives largely listed as cytotoxic; actives 2% (n = 360,000);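 also: potency is read from the fitted curve at half-maximal effect; 0% = DMSO wells and -100% = cell-free medium wells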
#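 HT-1080-IDH1KD cells (IDH1 knocked down), 750/well in RPMI with 5% FBS, treated with compound 48 h at 37 degrees C. Viability by CellTiter-Glo luminescence, normalised to DMSO and no-cell wells; concentration-response curves classed.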
# TDP1 cell noCPT – qHTS for Inhibitors of human tyrosyl-DNA phosphodiesterase 1 (TDP1): qHTS in cells in absence of CPT; DT40 Tdp1-/- hTDP1 cells, no CPT, ATP luminescence, 48 h; Potency, µM (highest dose often 46.2 µM), inactives show at the highest dose activity change, negative = growth inhibition, hits mostly inhibitors; actives 15% (n = 420,000); also: potency is read from the fitted curve at half-maximal effect; nearly all actives have a fitted effect of over 55% in size
#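 Chicken DT40 Tdp1-/- cells complemented with human TDP1, screened without camptothecin (DMSO vehicle only), 400 cells/well. Compounds pin-transferred, cells incubated at 37 °C for at least 48 hr. Growth read as ATP-dependent luminescence (CellTiter-Glo, 30 min at RT).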
# TDP1 cell CPT – DT40-hTDP1 cell growth loss with CPT; AID 686979; Potency, µM (highest dose often 46.2 µM), inactives show at the top dose activity change, negative = growth inhibition, actives largely listed as inhibitors; chicken DT40 Tdp1-/-;hTDP1 cells + 20 nM CPT, ATP luminescence, 48 h; actives 12% (n = 420,000); also: potency is read from the fitted curve at half-maximal effect; nearly all actives have a fitted effect of over 55% in size
#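 Chicken DT40 Tdp1-/- cells stably complemented with human TDP1 were seeded at 400 cells/well in medium containing 20 nM camptothecin, exposed to pin-transferred compounds, and grown at 37 °C for at least 48 hr. Viability was read as ATP luminescence.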
# An asterisk follows results filed as active; u = inconclusive; x = no result shown; [ ] = dose if it differs, or a comment. The sample as a whole holds a higher share of hits than the screen did. Unless noted, calls follow the shape of the dose curve; as a rule, active = well fitted curve in the direction sought with a large enough effect; inconclusive = small, poorly fitted or top-dose-only effect, or another doubt; inactive = no such curve, though single readings can be large; an effect the other way counts as inactive or inconclusive. Unless noted, % is scaled to controls: 0 for no effect and ±100 for the full control effect.
SMILES,12-LOX inh,HT1080-NT tox,IL-1B inflam inh,HT1080 IDH1KD tx,TDP1 cell noCPT,TDP1 cell CPT
CC(C)Oc1cccc(C(=O)NC(=S)Nc2ccccc2N2CCOCC2)c1,u,-0.6%,2.2,-5.0%,u,u
CSc1ccc(OC2CCN(Cc3ccccc3)CC2)cc1,-26.3%,-0.1%,-3.8,-6.3%,u,u
COC(=O)/C(C#N)=C\c1cc(OC)c(OC)cc1Br,-23.7%,x,x,x,x,x
Cc1ccc(C)c(NC(=O)CN(C)C(=O)c2ccc(-c3cccc(C(F)(F)F)c3)o2)c1,-5.0%,-3.4%,-16.2,5.1%,14.6µM*,u
CC(=O)Nc1ccc(-c2nc3ccc(Cl)cc3[nH]2)cc1,x,x,x,x,-24.3%,-2.9%
CNc1nccc(N2CCC(CC(=O)NCCCN3CCc4ccccc4C3)CC2)n1,45.6%,x,x,x,x,x
CCc1ccccc1NC(=O)Cc1c(C)nc2nc(-c3cccs3)nn2c1C,29.5%,x,x,x,x,x
COc1ccc(NC(=O)c2ccc(S(=O)(=O)N(C)c3ccccc3)cc2)cn1,-14.0%,1.6%,-29.6,-2.0%,u,14.6µM*
Nc1nonc1-n1nnc(C(=O)N/N=C/c2cccnc2)c1CSc1ccc(Cl)cc1,-5.7%,-1.4%,1.2,-23.7%,u,23.1µM*
COc1cc(OC)cc(-c2c(-c3cccs3)c3cc(-c4ccc5[nH]ccc5c4)ccc3n2C)c1,8.1%,-0.8%,-8.7,-1.0%,u,u
CN1CC(=O)N(C2CCNCC2)Cc2c1ncnc2N1CCC(N2CCOCC2)CC1,-17.3%[6.33 µM],x,x,x,x,x
COc1cc(OC)cc(C(=O)Nc2ccc(NC(=O)c3ccco3)c(C)c2)c1,-26.0%,u,-21.0,23.1µM*,u,u
O=C(NCc1ccc(F)c(F)c1)C1Cc2c(-c3ccc4c(c3)OCO4)ccnc2O1 (stereo not given),-0.7%,u,0.0,u,2.91µM*,2.31µM*
COc1ccc(CN2C(=O)C(CC(C)C)Nc3ncnc(N4CCN(c5ccccn5)CC4)c32)cc1 (stereo not given),-13.3%,-19.1%,-57.7*,u,u,u
CNS(=O)(=O)c1cc(NS(=O)(=O)c2cc(Cl)cc(Cl)c2)ccc1C,-16.0%,x,x,x,x,x
COc1ccc(C(c2nnnn2C2CCCCC2)N2CCN(C/C=C/c3ccccc3)CC2)cc1 (stereo not given),u,u,-8.6,u,u,16.4µM*
O=C(Cc1ccc(F)cc1)N1CCC2(CC1)CN(Cc1ccccc1)CC2CO (stereo not given),0.6%,x,x,x,x,x
C=C(c1ccccc1Cl)[n+]1ccccc1,0.0%,-11.0%,12.4,-14.4%,7.31µM*,11.6µM*
Cc1ccc2nc(NCCO)nc(-c3ccccc3)c2c1,-2.1%,-3.4%,-22.9,-14.4%,25.9µM*,u
CCOc1cc(/C=C2\NC(=O)NC2=O)ccc1OCc1ccc(Cl)cc1Cl,-3.2%,x,x,x,x,x
C=CCNc1nc2c(c(=O)n(C)c(=O)n2C)n1CC,2.0%,2.7%,8.7,3.6%,1.1%,0.0%
CCN(CC)C(=O)c1cc2sc3ccccc3c2s1,15.8µM*,-9.3%,-12.5,-5.3%,u,u
O=C(NCCc1c[nH]c2ccccc12)C(=O)NCC1OCCN1S(=O)(=O)c1ccccc1 (stereo not given),-15.6%,1.4%,1.1,-1.3%,u,u
CC(C)(C)C(=O)NC(c1ccc(Cl)cc1)c1cccnc1 (stereo not given),2.9%,x,x,x,x,x
O=[N+]([O-])c1ccc(CSC2=NCCS2)cc1,u,7.5%,-3.5,4.1%,1.7%,6.1%
SMILES,12-LOX inh,HT1080-NT tox,IL-1B inflam inh,HT1080 IDH1KD tx,TDP1 cell noCPT,TDP1 cell CPT
COC(=O)[C@@]12C[C@@H](CC(=O)NCCc3ccccc3OC)C(=O)N(CCc3ccc(OC)c(OC)c3)C1=CCC(C)(C)C2,-20.7%,u,-4.0,u,u,23.1µM*
Cc1ccc(-n2nnnc2SCC(=O)N2CCN(CC(=O)N3CCCC3)CC2)c(C)c1,2.0%,x,x,x,x,x
Cc1oc(-c2ccccc2)nc1C(=O)NCc1ccccc1,17.8µM*,x,x,x,x,x
Nc1nonc1-n1nnc(C(=O)N/N=C/c2cccnc2)c1CSc1ccccc1,9.4%,-4.8%,-3.9,0.6%,-2.9%,2.7%
O=C(NCCCNc1ccnc2cc(Cl)ccc12)c1ccccc1F,u,-18.9%,-25.1,-2.3%,u,u
Cc1cccc(C(=O)N[C@H](C(=O)Nc2ccc(C)c(S(=O)(=O)N3CCOCC3)c2)C(C)C)c1,u,-0.5%,-15.8,-5.9%,u,u
CCOC(=O)N1CCN(Cc2nc3cc(NC(=O)CC(C)C)ccc3n2C)CC1,-12.3%,3.9%,9.7,5.6%,u,-22.7%
CC1CCCCN1C(=O)COC(=O)c1ccc(S(C)(=O)=O)c([N+](=O)[O-])c1 (stereo not given),x,x,x,x,3.16µM*,2.24µM*
Cc1nc(Nc2nc3ccccc3o2)nc(C)c1C(=O)Nc1cccc(C(F)(F)F)c1,131.5%,x,x,x,x,x
O=C1N[C@@H](Cc2ccccc2)COC(=O)[C@@H](Cc2ccc(F)cc2)CC/C=C/C[C@H]1CC(=O)N(CCO)Cc1ccccc1,u,u,-21.4,u,6.51µM*,u
CCOc1cc(/C=N/NC(=O)CN(CCc2ccccc2)S(=O)(=O)c2ccc(NC(C)=O)cc2)ccc1O,-2.1%,u,u,-18.1%,18.4µM*,u
O=C(c1cccs1)N1CCCC(CN2CCCC2)CC1 (stereo not given),106.5%,x,x,x,x,x
Cc1csc(-c2nc3ccccc3n2C(C)c2nc3ccccc3[nH]2)c1 (stereo not given),-28.3%,-20.0%,-5.5,-5.6%,u,u
COCCCNC(=O)c1ccc2c(c1)N(Cc1ccccc1F)C(=O)c1ccccc1S2=O (stereo not given),0.0%,x,x,x,-14.2%,-5.8%
COc1ccc(C(C#N)N2CCC(c3ccccc3)=N2)cc1OC (stereo not given),-12.7%,19.7%,-51.1*,18.2%,-29.2%,-17.6%
